Source: PubChem BioAssay (NCI)
Compounds without any hit were thinned out: in the full panel of roughly 79,000, 15% have a hit. Values without a mark were called inactive. The source made the active and inactive calls. Cut-off read from the data, not from the text of the source: active = growth inhibition above about 70%; inactive = the rest.

What was measured:
[1] = NCI Yeast Anticancer Drug Screen. Data for the mec2-1 strain (AID 157); conditions: S. cerevisiae mec2-1 strain, active compounds read high
Outline: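 Growth inhibition is read against vehicle-treated controls after compound exposure of the mec2-1 yeast strain, which is defective in DNA damage repair or cell cycle control.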

[2] = NCI Yeast Anticancer Drug Screen. Data for the sgs1 mgt1 strain (AID 161);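 note: 0% = growth of cultures given vehicle only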; conditions: S. cerevisiae sgs1 mgt1 strain, active compounds read high
Outline: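 Compounds are added to genetically altered yeast, and growth is compared with cultures given vehicle alone to give percent inhibition.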

[3] = NCI Yeast Anticancer Drug Screen. Data for the CLN2oe strain (AID 163);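 note: 0% = growth of vehicle-only control cultures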; conditions: S. cerevisiae CLN2oe strain, active compounds read high
Outline: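 Compound-treated yeast; growth vs vehicle ctrl = % inhibition. Genetically altered strain (cell-cycle control).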

[4] = NCI Yeast Anticancer Drug Screen. Data for the cln2 rad14 strain (AID 165);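 note: 0% = growth equal to vehicle treated cultures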; conditions: S. cerevisiae cln2 rad14 strain, active compounds read high
Outline: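 Growth inhibition, relative to vehicle-treated controls, is the read-out. The test organism is a yeast strain with defined genetic alterations, cln2 rad14.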

[5] = NCI Yeast Anticancer Drug Screen. Data for the bub3 strain (AID 167); conditions: S. cerevisiae bub3 mutant strain, active compounds read high
Outline: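 In this screen, a yeast mutant lacking normal mitotic checkpoint function is challenged with compound. Relative growth versus vehicle gives the inhibition value.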

[6] = NCI Yeast Anticancer Drug Screen. Data for the wt2 strain (AID 169);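 note: 0% = growth of vehicle-treated yeast cultures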; conditions: S. cerevisiae wt2 strain growth inhibition, active compounds read high
Outline: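 Compound exposure of yeast; growth compared with vehicle controls; inhibition reported.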

[7] = NCI Yeast Anticancer Drug Screen. Data for the sgs1 strain (AID 173);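 note: 0% = growth of vehicle-only control cultures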; conditions: S. cerevisiae sgs1 mutant, active compounds read high
Outline: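 Compounds applied to genetically altered yeast; growth compared with vehicle-treated cultures to give % inhibition.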

[8] = NCI Yeast Anticancer Drug Screen. Data for the mlh1 rad18 strain (AID 175); conditions: S. cerevisiae mlh1 rad18 strain growth inhibition, active compounds read high
Outline: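 Cells of a genetically altered yeast strain, deficient in DNA damage repair, were treated with compound. Their growth was then compared with that of vehicle-treated cultures to give inhibition.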

[9] = NCI Yeast Anticancer Drug Screen. Data for the rad18 strain (AID 177); conditions: S. cerevisiae rad18 mutant growth inhibition, active compounds read high
Outline: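 Compounds are applied to a repair-deficient yeast strain, and growth is compared with that of vehicle-treated cultures to give percent inhibition.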

[10] = NCI Yeast Anticancer Drug Screen. Data for the rad52 strain (AID 147);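 note: 0% = growth of vehicle-treated control cultures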; conditions: S. cerevisiae rad52 mutant growth inhibition, active compounds read high
Outline: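 DNA repair-defective yeast; compound exposure; growth scored against vehicle controls.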

[11] = NCI Yeast Anticancer Drug Screen. Data for the wt1 strain (AID 149);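 note: 0% = growth of vehicle-treated wt1 cultures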; conditions: S. cerevisiae wt1 strain (SPY 50644) growth inhibition, active compounds read high
Outline: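 wt1 strain grown with compound or vehicle; inhibition taken from the growth difference.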

[12] = NCI Yeast Anticancer Drug Screen. Data for the rad50EPP+ strain (AID 151);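 note: 0% = growth of vehicle-treated control cultures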; conditions: S. cerevisiae rad50 mutant strain, active compounds read high
Outline: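 rad50EPP+ yeast treated with test compounds. Readout: growth vs vehicle control.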

[13] = NCI Yeast Anticancer Drug Screen. Data for the mgt1 strain (AID 153); conditions: S. cerevisiae mgt1 mutant growth inhibition, active compounds read high
Outline: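 Growth inhibition relative to vehicle controls was scored for the mgt1 yeast strain after compound exposure.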

[14] = NCI Yeast Anticancer Drug Screen. Data for the rad50 strain (AID 155);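 note: 0% = growth of vehicle-only cultures of the same strain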; conditions: S. cerevisiae rad50 strain growth inhibition, active compounds read high
Outline: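 DNA repair mutant yeast, compound exposure, growth read-out; inhibition is taken relative to vehicle.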

[15] = NCI Yeast Anticancer Drug Screen. Data for the rad14 strain (AID 159);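 note: 0% = growth of vehicle-treated control cultures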; conditions: S. cerevisiae rad14 strain growth inhibition, active compounds read high
Outline: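 DNA repair-defective yeast, compound-exposed; % growth inhibition derived by comparison with vehicle-treated controls.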

[16] = NCI Yeast Anticancer Drug Screen. Data for the mlh1 strain (AID 171);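 note: 0% = growth of vehicle-treated control cultures of the same strain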; conditions: S. cerevisiae mlh1 strain growth inhibition, active compounds read high
Outline: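 Compounds are applied to a genetically altered yeast strain, and its growth is compared with that of vehicle-treated cultures to give percent inhibition.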

[17] = at 5.0 µM (retest, dose inferred, filed as 0.5)
[18] = at 50.0 µM (retest, dose inferred, filed as 5.0)

Compound: O=c1[nH]c2ccccc2c2nc3ccccc3n12
- growth inhibition [1, 17]: 62%
- growth inhibition ([1]; at 11.0 µM): -41%
- growth inhibition ([1]; at 33.0 µM): -42%
- growth inhibition [1, 18]: 97% (active)
- growth inhibition ([1]; at 50.0 µM): 12.7%
- growth inhibition ([1]; at 100.0 µM): 12%
- growth inhibition [2, 17]: -17%
- growth inhibition [2, 18]: 22%
- growth inhibition ([3]; at 1.2 µM): 12%
- growth inhibition ([3]; at 3.7 µM): -2%
- growth inhibition ([3]; at 11.0 µM): 15%
- growth inhibition ([3]; at 33.0 µM): 40%
- growth inhibition ([3]; at 100.0 µM): 26%
- growth inhibition [4, 17]: 33%
- growth inhibition [4, 18]: 59%
- growth inhibition ([5]; at 1.2 µM): -11%
- growth inhibition ([5]; at 3.7 µM): 5%
- growth inhibition [5, 17]: 45%
- growth inhibition ([5]; at 11.0 µM): 11%
- growth inhibition ([5]; at 33.0 µM): 60%
- growth inhibition [5, 18]: 74% (active)
- growth inhibition ([5]; at 100.0 µM): 42%
- growth inhibition ([6]; at 1.2 µM): -53%
- growth inhibition ([6]; at 3.7 µM): -47%
- growth inhibition ([6]; at 11.0 µM): -47%
- growth inhibition ([6]; at 33.0 µM): -15%
- growth inhibition ([6]; at 100.0 µM): 26%
- growth inhibition ([7]; at 1.2 µM): -43%
- growth inhibition ([7]; at 3.7 µM): -58%
- growth inhibition ([7]; at 11.0 µM): -64%
- growth inhibition ([7]; at 33.0 µM): 23%
- growth inhibition ([7]; at 100.0 µM): -14%
- growth inhibition [8, 17]: 49%
- growth inhibition [8, 18]: 86% (active)
- growth inhibition ([8]; at 50.0 µM): 47.1%
- growth inhibition ([9]; at 1.2 µM): -29%
- growth inhibition ([9]; at 3.7 µM): -22%
- growth inhibition ([9]; at 11.0 µM): -20%
- growth inhibition ([9]; at 33.0 µM): 27%
- growth inhibition ([9]; at 100.0 µM): 9%

Compound: COc1cc(NCc2ccc3nc(N)nc(N)c3c2C)cc(OC)c1OC
- growth inhibition ([10]; at 1.2 µM): 1%
- growth inhibition ([10]; at 3.7 µM): 5%
- growth inhibition ([10]; at 11.0 µM): 17%
- growth inhibition ([10]; at 33.0 µM): 37%
- growth inhibition ([10]; at 100.0 µM): 68%
- growth inhibition ([11]; at 1.2 µM): -1%
- growth inhibition ([11]; at 3.7 µM): -4%
- growth inhibition ([11]; at 11.0 µM): -6%
- growth inhibition ([11]; at 33.0 µM): -7%
- growth inhibition ([11]; at 100.0 µM): 1%
- growth inhibition ([12]; at 1.2 µM): -5%
- growth inhibition ([12]; at 3.7 µM): -4%
- growth inhibition ([12]; at 11.0 µM): -4%
- growth inhibition ([12]; at 33.0 µM): 6%
- growth inhibition ([12]; at 100.0 µM): 27%
- growth inhibition ([13]; at 1.2 µM): -3%
- growth inhibition ([13]; at 3.7 µM): -6%
- growth inhibition ([13]; at 11.0 µM): -7%
- growth inhibition ([13]; at 33.0 µM): -7%
- growth inhibition ([13]; at 100.0 µM): 37%
- growth inhibition ([14]; at 1.2 µM): -3%
- growth inhibition ([14]; at 3.7 µM): -3%
- growth inhibition ([14]; at 11.0 µM): 7%
- growth inhibition ([14]; at 33.0 µM): 28%
- growth inhibition ([14]; at 50.0 µM): -7.65%
- growth inhibition ([14]; at 100.0 µM): 78% (active)
- growth inhibition ([1]; at 1.2 µM): -4%
- growth inhibition ([1]; at 3.7 µM): 8%
- growth inhibition ([1]; at 11.0 µM): 39%
- growth inhibition ([1]; at 33.0 µM): 82% (active)
- growth inhibition ([1]; at 50.0 µM): 54.6%
- growth inhibition ([1]; at 100.0 µM): 95% (active)
- growth inhibition ([15]; at 1.2 µM): -2%
- growth inhibition ([15]; at 3.7 µM): -6%
- growth inhibition ([15]; at 11.0 µM): -8%
- growth inhibition ([15]; at 33.0 µM): -5%
- growth inhibition ([15]; at 100.0 µM): 43%
- growth inhibition ([2]; at 50.0 µM): 0.6%
- growth inhibition ([3]; at 1.2 µM): -8%
- growth inhibition ([3]; at 3.7 µM): -18%
- growth inhibition ([3]; at 11.0 µM): -17%
- growth inhibition ([3]; at 33.0 µM): -16%
- growth inhibition ([3]; at 100.0 µM): 30%
- growth inhibition ([4]; at 50.0 µM): -1.2%
- growth inhibition ([5]; at 1.2 µM): -13%
- growth inhibition ([5]; at 3.7 µM): -15%
- growth inhibition ([5]; at 11.0 µM): -15%
- growth inhibition ([5]; at 33.0 µM): -24%
- growth inhibition ([5]; at 50.0 µM): -46.8%
- growth inhibition ([5]; at 100.0 µM): 43%
- growth inhibition ([6]; at 1.2 µM): -4%
- growth inhibition ([6]; at 3.7 µM): -5%
- growth inhibition ([6]; at 11.0 µM): -7%
- growth inhibition ([6]; at 33.0 µM): -2%
- growth inhibition ([6]; at 100.0 µM): 46%
- growth inhibition ([16]; at 1.2 µM): -4%
- growth inhibition ([16]; at 3.7 µM): -6%
- growth inhibition ([16]; at 11.0 µM): -5%
- growth inhibition ([16]; at 33.0 µM): 5%
- growth inhibition ([16]; at 100.0 µM): 56%
- growth inhibition ([7]; at 1.2 µM): -2%
- growth inhibition ([7]; at 3.7 µM): -2%
- growth inhibition ([7]; at 11.0 µM): 5%
- growth inhibition ([7]; at 33.0 µM): 22%
- growth inhibition ([7]; at 100.0 µM): 75% (active)
- growth inhibition ([8]; at 50.0 µM): -74.6%
- growth inhibition ([9]; at 1.2 µM): -6%
- growth inhibition ([9]; at 3.7 µM): -2%
- growth inhibition ([9]; at 11.0 µM): 1%
- growth inhibition ([9]; at 33.0 µM): 20%
- growth inhibition ([9]; at 100.0 µM): 77% (active)
